D3 ag – activates the human D3 dopamine receptor; D3R DiscoveRx beta-arrestin cells, luminescence, 90 min; max activation, %; actives 0.58% (n = 410,000); AID 652048; in the data active means max activation above about 30%; further: 0% is about no effect
Target sequence (P35462 whole entry, looked up): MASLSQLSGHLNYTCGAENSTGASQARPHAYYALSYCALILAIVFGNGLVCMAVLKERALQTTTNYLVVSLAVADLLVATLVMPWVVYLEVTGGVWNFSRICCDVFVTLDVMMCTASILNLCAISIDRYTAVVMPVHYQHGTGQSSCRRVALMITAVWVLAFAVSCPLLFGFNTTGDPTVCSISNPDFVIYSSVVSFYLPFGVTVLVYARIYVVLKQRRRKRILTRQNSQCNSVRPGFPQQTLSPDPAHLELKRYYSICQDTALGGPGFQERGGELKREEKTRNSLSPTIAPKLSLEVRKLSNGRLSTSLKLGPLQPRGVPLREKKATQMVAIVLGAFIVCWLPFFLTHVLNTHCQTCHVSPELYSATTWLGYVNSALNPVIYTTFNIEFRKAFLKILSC
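Agonist-mode cell screen: cells plated at 1500/well and incubated overnight at 37 °C, then exposed to library compounds for 90 min at 37 °C. Detection reagent was added for 30–60 min at room temperature, and luminescence was read.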
Integrin act MD – integrin-mediated muscular dystrophy alleviation activation | alpha7betagal myoblasts, beta-gal FDG fluorescence, 48 h | Potency, µM (doses to about 38.3 µM), without a hit: top-dose activation, usual class: activators | actives 0.064% (n = 350,000) | AID 624291;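 further: potency means the concentration at half of the fitted maximal effect; 100% = response of the positive control SU9516; nearly all actives have a fitted effect of over 60% in size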
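Alpha7betagal+/- myoblasts (passage 13) were plated 16-24 hr, then exposed to compounds (1:260 dilution of DMSO stock) for 48 hours at 37C. After MPER lysis, β-galactosidase reporter activity was read as FDG fluorescence (ex 480/em 540) after 30 minutes.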
D3 antag – D3 dopamine receptor (human) antagonism; max response, negative = inhibition, %; AID 652054; D3R cells, DiscoveRx beta-arrestin luminescence, antagonist mode; hits give low values; actives 2.5% (n = 360,000); P35462; in the data active means max response below about -50%; inconclusive means no clear call, values can overlap the other calls; further: on the % scale 0 is the no-effect control and ±100 the full control effect
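Cells expressing the human receptor were seeded at 1500 cells/well, incubated overnight at 37 degrees C in 5% CO2, then exposed to library compounds with dopamine controls for 90 minutes at 37 degrees C before luminescent detection.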
S2 tox – cell viability loss in ATXN counter-screen; actives 0.49% (n = 400,000); S2 cells (HEK-293 line with an ATXN2-luciferase reporter) viability, CellTiter-Fluor protease fluorescence, 24 h; AID 651635; Potency, µM (doses to about 56.7 µM), actives largely listed as cytotoxic; further: potency means the concentration at half of the fitted maximal effect; nearly all actives have a fitted effect of over 40% in size
ATXN2 expr inh – reduces ATXN2 reporter expression in HEK-293 cells; AID 1745845; HEK-293 ATXN2-luciferase reporter, luminescence, 24 h; Potency, µM (doses to about 57 µM), inactives show at the highest dose activity change, negative = inhibition, most hits filed as inhibitors; actives 0.72% (n = 360,000); further: potency means the concentration at half of the fitted maximal effect; on the % scale 0 is the no-effect control and ±100 the full control effect; nearly all actives have a fitted effect of over 55% in size
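ATXN2-luciferase reporter cells (luciferase flanked by upstream and downstream ATXN2 gene portions) were treated 24 h at 37 °C with compounds at up to 57 uM. SteadyGlo luminescence gave expression; GF-AFC fluorescence gave viability.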
IL1B secr inh – inflammasome signaling inhibition, IL-1 beta readout; activity change, % at 57.5 µM; THP-1 LPS/ATP IL-1B secretion, AlphaLISA, 16 h; hits give low values; actives 4.7% (n = 360,000); in the data active means activity change below about -50%; inconclusive means mostly about -30% to -49%; further: on the % scale 0 is the no-effect control and ±100 the full control effect
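THP-1 cells pretreated 1 hr with compounds (up to 57.5 uM final), then stimulated with LPS (250 ng/mL final) plus ATP (1.25 mM final); secreted IL-1B measured by AlphaLISA after 16 hr, decreased signal indicating inhibition.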
* hit, by the source's call; i = inactive; ? = inconclusive; . = no result shown; [ ] = dose if it differs, or a comment. An excerpt weighted towards active compounds, which were near 7% of everything screened. Unless noted, the call rests on the fitted dose curve; in most records, active means well fitted curve in the direction sought with a large enough effect; inconclusive means small, poorly fitted or top-dose-only effect, or another doubt; inactive means no such curve, though single readings can be large; an effect the other way counts as inactive or inconclusive.

SMILES	D3 ag	Integrin act MD	D3 antag	S2 tox	ATXN2 expr inh	IL1B secr inh
O=C(COC(=O)CNS(=O)(=O)c1ccc(Br)cc1Cl)Nc1ccc(N2CCOCC2)cc1	1	6%	-9	i	3%	0
COCCNC(=S)NC1CC2CCC(C1)N2Cc1ccccc1 (stereo not given)	-12	0%	?	i	-2%[11.3 µM]	-8
Clc1ccccc1C1=Nn2c(nnc2-c2ccncc2)SC1	0	16%	-10	i	11%	-86*
CCN1C(=O)[C@@H]2[C@@H](c3ccc(-c4ccc5c(c4)OCO5)cc3)N3CCCC[C@@]3(C(=O)OC)[C@@H]2C1=O	2	0%	12	i	-15%	-3
CN1CCN(C(=O)CCN2C(=O)/C(=C/c3ccc(F)cc3)SC2=S)CC1	-8	-41%	-19	i	69%	-102*
COc1ccc(-c2[nH]ncc2CN2CCCC(C(=O)c3ccc(OC)cc3OC)C2)cc1 (stereo not given)	-13	-21%	2	i	.	?
COc1ccc(C(=O)NC2CCN(C(=S)Nc3cc(C)cc(C)c3)CC2)cc1	3	4%	12	i	2%	3
NC(c1csc(NC(=O)c2cccc(OC(F)(F)F)c2)n1)c1ccccc1Cl (stereo not given)	-11	.	13	?	32µM*	-12
Cc1cc(C2N=C(N)Nc3nc4ccccc4n32)c(C)n1-c1ccccc1Cl (stereo not given)	-11	-36%	11	i	-10%	-56*
CCOC(=O)CCc1c(C)nc2cc(-c3ccc(F)cc3)[nH]n2c1=O	-16	2%	?	i	6%	-74*
CCc1cc2c(=O)[nH]c(N3CCCC3)nc2s1	5	-2%	4	i	20%	-14
COc1ccc(C)cc1NC(=O)c1ccc(CN2CCc3ccccc3C2)cc1	-19	-6%	-69*	i	-19%	-18
CCNC(=O)C1(C)CCCN(C(=O)c2cccc(C)c2C)C1 (stereo not given)	2	.	25	i	4%	16
O=C(CN1C(=O)C2C3C=CC(C3)C2C1=O)OCC(=O)c1ccc([N+](=O)[O-])cc1 (stereo not given)	3	-9%	11	i	-17%	-69*
COc1ccc(N2CC(O)=C(c3nc(-c4ccc(F)cc4)cs3)C2=N)cc1	0	6%	9	i	-18%	10
Cc1ccc(S(=O)(=O)N2CCCCC2)cc1C(=O)N1CCCC1	1	-10%	0	i	5%	-16
O=C(COC(=O)c1cc(S(=O)(=O)N2CCOCC2)ccc1F)c1ccccc1	8	-6%	9	i	-8%	?
N/C(=N/OC(=O)c1ccccc1Cl)c1ncc([N+](=O)[O-])s1	-14	-67%	-18	?	-30%	-88*
CCOc1ccc(S(=O)(=O)N(C)c2ccc(OCC(=O)NCC3CCCCC3)cc2)cc1	-11	3%	-79*	?	?	?
CN(C)c1ccc(C(=O)N2CCCC2)cc1	1	?	6	i	.	-13
CCOC(=O)c1ccccc1NC(=O)COC(=O)CSCC(=O)Nc1cc(C)on1	-3	-2%	0	i	-3%	2
Cc1ccc(-c2nc(P(=O)(c3ccccc3)c3ccccc3)c(N3CCOCC3)o2)cc1	-6	-4%	10	i	-11%	0
CCC(C)c1ccccc1OCCCN(C)Cc1ccccc1 (stereo not given)	-16	-58%	-60*	i	-6%	-19
COc1ccc(C)cc1NC(=O)C(Cc1ccccc1)NS(=O)(=O)c1cccs1 (stereo not given)	-1	.	.	i	-1%	.
CC#CCN(Cc1ccco1)C(=O)c1ccc(OC2CCN(Cc3ccccn3)CC2)cc1	-22	-4%	?	i	-4%	-6
O=C(O)C1CCCCC1C(=O)Nc1ccccc1F (stereo not given)	-8	3%	-51*	i	-13%	2
Cc1cc(C)c(C(=O)/C=C/c2ccc(C(C)C)cc2)c(=O)[nH]1	2	-49%	-13	?	?	-117*
O=C(Nc1nccs1)c1ccc(-c2ccccc2Cl)o1	-1	-1%	27	i	0%	-89*
COc1ccc(CN2CCC(C)CC2)cc1OCc1ccccc1	-25	-30%	-89*	i	121%	-22
